Laboratory results taken from the supplement of paper PMC11482750.
± gives the standard deviation of the averaged measurements.

The targets below were run with CCOC(C)=O [ethyl acetate] (assay: control-subtracted net OSN firing rate; higher = stronger neuronal activation). Details: odorant dilution (vol/vol): 1/100.
Protocol: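 Single sensillum recordings from olfactory sensory neurons. The neurons sit in the maxillary palp or antennal sensilla of D. melanogaster (wild type, mutants, or at1 empty-neuron lines expressing Or42a homologs or the A181D S307P mutant) and of four Scaptomyza species. Each odorant was given as a 1 s pulse from 20 µl loaded on filter paper at 1:100 vol/vol, diluted in mineral oil (γ-hexalactone in DMSO). Spikes were counted in a 0.5 s window starting 0.2 s after onset, background was subtracted, the count was doubled, and the mean solvent-control response was subtracted.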
In the case of Canton-S (D. melanogaster) pb2b, the “control-subtracted net OSN firing rate” value is reported as 4 ± 6.4 spikes/s. In the case of Canton-S (D. melanogaster) pb1b, the “control-subtracted net OSN firing rate” value is reported as -7.33 ± 9.6 spikes/s. For S. pallida pb1a-like, the “control-subtracted net OSN firing rate” value was 80.3 ± 20 spikes/s. S. hsui pb1a-like was tested, and the “control-subtracted net OSN firing rate” value was 98.3 ± 21 spikes/s. For S. pallida pb1b-like, the “control-subtracted net OSN firing rate” value was -12.7 ± 9.3 spikes/s. Canton-S (D. melanogaster) pb3b was tested, and the “control-subtracted net OSN firing rate” value was 0.333 ± 9.4 spikes/s. For S. pallida pb3b-like, the “control-subtracted net OSN firing rate” value was 28.7 ± 25 spikes/s. S. hsui pb2b-like was tested, and the “control-subtracted net OSN firing rate” value was 53 ± 37 spikes/s. With S. pallida pb3a-like the “control-subtracted net OSN firing rate” value was 8.67 ± 14 spikes/s. In the case of S. hsui pb3a-like, the “control-subtracted net OSN firing rate” value is reported as -4.33 ± 11 spikes/s. With S. flava pb3a-like the “control-subtracted net OSN firing rate” value was 6.67 ± 11 spikes/s. For S. pallida pb2a-like, the “control-subtracted net OSN firing rate” value was 7.33 ± 11 spikes/s. For Canton-S (D. melanogaster) pb1a, the “control-subtracted net OSN firing rate” value was 89.1 ± 27 spikes/s. In the case of S. flava pb2a-like, the “control-subtracted net OSN firing rate” value is reported as -1.67 ± 5.7 spikes/s. In the case of S. pallida pb2b-like, the “control-subtracted net OSN firing rate” value is reported as 9.33 ± 10 spikes/s. S. flava pb1b-like was tested, and the “control-subtracted net OSN firing rate” value was -6.33 ± 12 spikes/s. For S. hsui pb2a-like, the “control-subtracted net OSN firing rate” value was 8 ± 5.1 spikes/s. In the case of S. flava pb2b-like, the “control-subtracted net OSN firing rate” value is reported as 0.333 ± 7.3 spikes/s. With Canton-S (D. melanogaster) pb2a the “control-subtracted net OSN firing rate” value was 4.57 ± 6.5 spikes/s. S. flava pb3b-like was tested, and the “control-subtracted net OSN firing rate” value was 0.333 ± 9.7 spikes/s. With S. hsui pb3b-like the “control-subtracted net OSN firing rate” value was -2.33 ± 2.3 spikes/s. Canton-S (D. melanogaster) pb3a was tested, and the “control-subtracted net OSN firing rate” value was 1.33 ± 8.4 spikes/s. With S. hsui pb1b-like the “control-subtracted net OSN firing rate” value was -16.7 ± 9.4 spikes/s. In the case of S. flava pb1a-like, the “control-subtracted net OSN firing rate” value is reported as 61.7 ± 23 spikes/s.
